# Counter-ions that a name gives are not always drawn. In all, about 2,800 compounds were measured (“cell viability relative to vehicle”: median about 1.1, lowest 2% from about 0.19 on). The sample as a whole holds a higher share of the lowest values than the screen did.
# System: NCI-H2228 parental
# Experiment: cell viability relative to vehicle (fraction of vehicle); NCI-H2228 is an ALK-positive lung cancer line and DTP means drug-tolerant persister; higher = less growth inhibition
# Details: 100 nM; treatment time 6 days
# Method in brief: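 Parental NCI-H2228 cells and drug-tolerant persister cells (made with 1000 nM of a targeted drug for 13 days) were seeded in 384-well plates. The next day, the 3114-agent TargetMol anti-cancer compound library was added at 100 nM, with DMSO as vehicle. After 6 days, ATP was read with the CellTiter-Glo 3D Cell Viability Assay. Each value is cell viability relative to vehicle-treated cells.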
row,Structure (SMILES),cell viability
1,CCNC(=O)c1cc2c(-c3cc(C(C)(C)O)ccc3Oc3c(C)cc(F)cc3C)cn(C)c(=O)c2[nH]1,0.898
2,C[C@H](NC(=O)CCC(F)(F)F)C(=O)N[C@@H]1C(=O)N(CCO)c2ncccc2-c2ccccc21 [Crenigacestat],1.05
3,CC(C)=CCC[C@](C)(O[C@@H]1O[C@H](CO)[C@@H](O)[C@H](O)[C@H]1O)[C@H]1CC[C@]2(C)[C@@H]1[C@H](O)C[C@@H]1[C@@]3(C)CC[C@H](O[C@@H]4O[C@H](CO)[C@@H](O)[C@H](O)[C@H]4O[C@@H]4O[C@H](CO)[C@@H](O)[C@H](O)[C@H]4O)C(C)(C)[C@@H]3CC[C@]12C [Ginsenoside Rd],1.18
4,C=CC(=O)Nc1ccc(CN2C(=O)N(c3cc(OC)cc(OC)c3)Cc3cnc(Nc4ccc(N5CCN(C)CC5)cc4)nc32)cc1,0.858
5,OC[C@H]1O[C@@H](Oc2ccc3c(c2)OC[C@H]2c4cc5c(cc4O[C@@H]32)OCO5)[C@H](O)[C@@H](O)[C@@H]1O [Trifolirhizin],1.02
6,O=c1cc(N2CCOCC2)oc2c(-c3ccc4c(c3)OCCO4)csc12,1.14
7,Nc1ccccc1NC(=O)CCCCCCC(=O)Nc1ccccc1,1.09
8,Cc1c[nH]c2nc(Nc3ccc(N4CCN(C)CC4)c(F)c3)nc(-c3cccc(CC#N)c3)c12,0.777
9,Cc1ncc(CCCN(C)C)cc1Nc1ncc2c(n1)-c1ccc(C(F)(F)F)cc1NC(=S)C2,0.178
10,C=C(C)[C@@H]1CC[C@]2(C)[C@H](CC=C3[C@@H]4[C@@H](C)[C@H](C)CC[C@]4(C)CC[C@]32C)[C@@]1(C)CCC(=O)O [Roburic acid],1.08
11,CC1=C[C@]2(O)O[C@@]3(CC2=C(C)C)[C@@H](C)CC[C@@H]13 [Curcumenol],1.1
12,CC(=O)O[C@@H]1C[C@H](O)[C@@]23CO[C@@H](O)[C@]1(C)[C@@H]2C[C@@H](O)[C@]1(C)[C@@H]3C(=O)[C@H](OC(C)=O)[C@@]2(C)[C@H](c3ccoc3)C[C@H]3O[C@]321 [Toosendanin],0.147
13,CC(=O)O[C@H]1CC(=O)OC(C)(C)[C@@H]2CC(=O)[C@]3(C)[C@H](CC[C@@]4(C)[C@@H](c5ccoc5)OC(=O)[C@H]5O[C@]543)[C@@]12C [Nomilin],1.13
14,"CC(C)=CCC(OC(=O)C=C(C)C)C1=CC(=O)c2c(O)ccc(O)c2C1=O (stereo not drawn) [beta, beta-dimethylacrylshikonin]",1.03
15,CC1(C)CC[C@]2(C(=O)O)CC[C@]3(C)C(=CC[C@@H]4[C@@]5(C)CCC(=O)C(C)(C)[C@@H]5CC[C@]43C)[C@@H]2C1 [Oleanonic Acid],1.12
16,O=C(Nc1c[nH]nc1-c1nc2ccc(CN3CCOCC3)cc2[nH]1)NC1CC1,0.106
17,O=C(NC1CCOCC1)c1ccc(-c2cc(-c3c[nH]nc3-c3ccccn3)ccn2)cc1,1.01
18,COCCN1CCN(Cc2ccc(-c3n[nH]c4c3C(=O)c3c(NC(=O)NN5CCOCC5)cccc3-4)cc2)CC1,0.253
19,CCCCCCCCNc1cc(=O)[nH]c(=O)[nH]1,1.01
20,"CCC(=O)Oc1ccc2c(c1)CCC1C2CCC2(C)C(OC(=O)CC)CCC12 (stereo not drawn) [17-Beta-Estradiol-3,17-Dipropionate]",1.24
21,CCCOc1ccc(CCc2nc3cc(-c4c(C)noc4C)ccc3n2CCN2CCOCC2)cc1 [PF-CBP1 hydrochloride],1.06
22,O=C(Nc1ccc(OC(F)(F)Cl)cc1)c1cnc(N2CC[C@@H](O)C2)c(-c2cc[nH]n2)c1 [Asciminib],1.11
23,NC(=O)Cc1cc[nH]n1 [1H-Pyrazole-3-acetamide],0.268

row,Structure (SMILES),cell viability
1,CONC(=O)Nc1ccc(-c2sc3c(c2CN(C)Cc2ccccc2)c(=O)n(-c2ccccc2)c(=O)n3Cc2c(F)cccc2F)cc1 [Sufugolix],0.979
2,CNS(=O)(=O)c1ccccc1Nc1nc(Nc2ccc(N3CCN(C)CC3)cc2OC)ncc1Cl [ALK inhibitor 2],0.448
3,COc1cc(N2CCC(N3CCN(C)CC3)CC2)ccc1Nc1ncc(Cl)c(Nc2ccccc2S(=O)(=O)C(C)C)n1,0.421
4,CN1CCN(Cc2ccc(Nc3ncc(Cl)c(Nc4ccccc4S(=O)(=O)N(C)C)n3)cc2)CC1,0.0869
5,O=C(/C=C/c1ccc(O)cc1)C1=C(O)C(O)([C@@H]2O[C@H](CO)[C@@H](O)[C@H](O)[C@H]2O)C(O)=C([C@@H]2O[C@H](CO)[C@@H](O)[C@H](O)[C@H]2O)C1=O (some centres not stated) [Hydroxysafflor yellow A],1.07
6,CCOCc1nc2c(N)nc3ccccc3c2n1CC(C)(C)O [Resiquimod],1.06
7,O=C(Nc1cccc(-c2ccccc2)c1)OC1CCCCC1,1.01
8,COc1ccc(CCc2cc(OC)c(OC)c(OC)c2)cc1O [Erianin],0.335
9,CCNC(=O)c1noc(-c2cc(Cl)c(O)cc2O)c1-c1ccc(OC)cc1,0.237
10,CCNC(=O)c1noc(-c2cc(C(C)C)c(O)cc2O)c1-c1ccc(CN2CCOCC2)cc1 [Luminespib],0.0552
11,O=C(Nc1ccc(CN2CCOCC2)cc1)c1ccc(-c2cccc(Cl)c2)o1,0.775
12,CC1(C)CC[C@]2(C(=O)O)CC[C@]3(C)C(=CC[C@@H]4[C@@]5(C)CC[C@H](O[C@@H]6O[C@H](C(=O)O)[C@@H](O)[C@H](O[C@@H]7OC[C@@H](O)[C@H](O)[C@H]7O)[C@H]6O)C(C)(C)[C@@H]5CC[C@]43C)[C@@H]2C1 [Momordin Ic],1.1
13,C[C@@]1(CO)C[C@@H](O)C[C@@]2(C)[C@@H]3CC[C@](C)([C@@H](O)CO)C=C3CC[C@H]12 [Kirenol],1.1
14,Cc1c(CN2CCN(c3cccc(C(F)(F)F)c3)CC2)cc(-c2ccccc2)n1NC(=O)c1ccncc1 [Sudoterb free base],1.05
15,Cc1ccc([N+](=O)[O-])cc1S(=O)(=O)N(C)/N=C/c1cnc2ccc(Br)cn12,0.165
16,Cc1ccc([N+](=O)[O-])cc1S(=O)(=O)N(C)/N=C/c1cnc2ccc(Br)cn12 [PIK-75  hydrochloride],0.153
17,Cc1ccccc1C(C(=O)NC1CCCCC1)N(C(=O)Cn1cnc2ccccc21)c1cccc(F)c1 (configuration not stated),1.19
18,CCC(=O)Nc1cccc(Oc2nc(Nc3ccc(N4CCN(C)CC4)cc3OC)ncc2Cl)c1,1.22
19,CN1CCN(c2ccc(OC(F)(F)F)c(Nc3ncc4c(n3)-c3c(c(C(N)=O)nn3CCO)CC4)c2)CC1,0.168
20,C=CC(=O)Nc1cccc(Oc2nc(Nc3ccc(N4CCN(C)CC4)cc3OC)ncc2Cl)c1,1.19
21,CCCCc1nc2ccc(NC(=O)NC3CCCCC3)cc2n1Cc1ccc(-c2ccccc2C(=O)O)cc1,1.08
22,Cc1cc2cc(Oc3ccnc(Nc4cccc(CS(=O)(=O)NCCN(C)C)c4)n3)ccc2[nH]1 [Sulfatinib],1.03
23,Cc1nc(=O)c2cc(CN(C)c3ccc(C(=O)N[C@@H](CCC(=O)O)C(=O)O)s3)ccc2[nH]1 [Raltitrexed],0.151

row,Structure (SMILES),cell viability
1,CN(Cc1cnc2nc(N)nc(N)c2n1)c1ccc(C(=O)N[C@@H](CCC(=O)O)C(=O)O)cc1 [Methotrexate],0.375
2,Nc1nc(=O)c2c([nH]1)NCC(CNc1ccc(C(=O)N[C@@H](CCC(=O)O)C(=O)O)cc1)N2C=O (some centres not stated) [Calcium folinate],1.08
3,COc1cc(/C=C/CO)cc(OC)c1O[C@@H]1O[C@H](CO)[C@@H](O)[C@H](O)[C@H]1O [eleutheroside-b],1.13
4,CCCCNNC(=O)c1ccc(-c2cccc(F)c2F)cc1,1.03
5,COc1cc(/C=C/C(=O)NCCn2c(C(F)(F)F)cc3ccccc32)cc(OC)c1OC,1.05
6,COc1cc(CCC(=O)CC(=O)CCc2ccc(O)c(OC)c2)ccc1O [Tetrahydro Curcumin],1.03
7,CCCS(=O)(=O)Nc1ccc(F)c(C(=O)c2c[nH]c3ncc(-c4ccc(Cl)cc4)cc23)c1F [Vemurafenib],1.2
8,COc1ncc(-c2ccc3nccc(-c4ccnnc4)c3c2)cc1NS(=O)(=O)c1ccc(F)cc1F [Omipalisib],0.148
9,CS(=O)(=O)Nc1cc(-c2ccc3ncnc(Nc4ccc(F)c(Cl)c4)c3c2)cnc1Cl,1.08
10,CO[C@@H](C)Cn1c(=O)n(C)c2cnc3ccc(-c4cncc(C(C)(C)O)c4)cc3c21,0.412
11,O=C(O)c1c[nH]c2cc(Cl)c(-c3ccc(C4(O)CCC4)cc3)cc12,1.09
12,C/C=C1\NC(=O)[C@H]2CSSCC/C=C/[C@H](CC(=O)N[C@H](C(C)C)C(=O)N2)OC(=O)[C@H](C(C)C)NC1=O [Romidepsin],0.0515
13,CCN(CC)CCNc1ccc(C)c2sc3ccccc3c(=O)c12 [Lucanthone],0.956
14,COCC[n+]1c2c(n(Cc3cnccn3)c1C)C(=O)c1ccccc1C2=O,0.0796
15,COc1ccc(S(=O)(=O)Nc2ccccc2C=Cc2ccncc2)cc1,0.238
16,C[C@@H]1O[C@@H](O[C@@H]2[C@@H](O)[C@H](OCCc3ccc(O)c(O)c3)O[C@H](CO)[C@H]2OC(=O)/C=C/c2ccc(O)c(O)c2)[C@H](O)[C@H](O)[C@H]1O [Verbascoside],1.03
17,CN(C(=O)CNC(=O)/C=C/c1cccc(Cl)c1)C1CCS(=O)(=O)CC1,0.834
18,O=C(CNc1ccc2ccccc2c1)N/N=C/c1cc(Br)c(O)c(Br)c1O,1.05
19,COC(=O)C1=CO[C@@H](O[C@@H]2O[C@H](CO)[C@@H](O)[C@H](O)[C@H]2O)[C@H]2[C@@H]1[C@H](O)C[C@]2(C)OC(C)=O [8-O-Acetylshanzhiside methyl ester],0.898
20,OCC1(O)COc2cc(O)ccc2-c2cc(O)c(O)cc2C1 (configuration not stated) [Protosappanin B],1.04
21,O=c1cc(-c2ccc(O)c(-c3c(O)cc(O)c4c(=O)cc(-c5ccc(O)cc5)oc34)c2)oc2cc(O)cc(O)c12 [Amentoflavone],1.08
